From PubChem BioAssay (EPA / NIEHS)
Results filed as inconclusive are left out. Activity calls are given as the source filed them. How the source made its calls: active means hit-call score of the fitted dose curve at least 0.9, where 1 is the maximum; inconclusive means response in the unintended direction; inactive means score below 0.9.

Assays:
[1] = ATG_XTT_Cytotoxicity: Cytotoxicity Assessment in the Attagene TRANS-FACTORIAL HepG2 Assay (AID 2283584)
In short: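 HepG2 human liver cells, transiently transfected with multiple GAL4-UAS reporter units, were dosed and read at 24 h by XTT as cell number. Loss of signal was fitted relative to DMSO negative control baseline.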

[2] = TOX21_p53_BLA_p3_viability: Viability Assessment in the Tox21 HCT-116 p53 Agonism Beta-lactamase Assay, Phase 3 (AID 2283593);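 further: cells exposed to compound for 16 h before reading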
In short: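 HCT-116 cells (4000/well) rested 5 h at 37C, then got DMSO compounds by pin tool (217-fold dilution) for 16 h at 37C, 5% CO2. After the bla read, CellTiter-Glo was added and luminescence read at 30 min, room temperature.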

[3] = biological target: Cellular tumor antigen p53 (Homo sapiens) (UniProt P04637); experiment: TOX21_p53_BLA_p3_ratio: Tox21 HCT-116 p53 Agonism Beta-lactamase Assay, Ratio, Phase 3 (AID 2283596)
Chain of Cellular tumor antigen p53 (Homo sapiens) (P04637 whole entry, looked up): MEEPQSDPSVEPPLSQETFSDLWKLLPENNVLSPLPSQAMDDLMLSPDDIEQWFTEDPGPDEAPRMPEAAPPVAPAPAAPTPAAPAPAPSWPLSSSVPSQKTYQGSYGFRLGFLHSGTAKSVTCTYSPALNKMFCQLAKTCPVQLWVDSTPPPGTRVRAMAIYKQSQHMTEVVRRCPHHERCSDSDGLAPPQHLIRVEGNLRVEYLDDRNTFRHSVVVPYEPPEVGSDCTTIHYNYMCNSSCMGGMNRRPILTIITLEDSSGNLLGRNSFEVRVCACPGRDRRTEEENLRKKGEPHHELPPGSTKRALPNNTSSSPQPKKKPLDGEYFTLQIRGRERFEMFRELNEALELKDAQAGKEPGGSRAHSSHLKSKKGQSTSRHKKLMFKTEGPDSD
In short: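 Cells were seeded at 4000/well, rested 5 h at 37C, then dosed with DMSO compound solutions (217-fold dilution) for 16 h. CCF4-AM substrate was loaded for 2 h at room temperature, and the 460/530 nm emission ratio was fitted for gain of signal versus DMSO.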

[4] = biological target: Cellular tumor antigen p53 (Homo sapiens) (UniProt P04637); experiment: TOX21_p53_BLA_p5_ratio: Tox21 HCT-116 p53 Agonism Beta-lactamase Assay, Ratio, Phase 5 (AID 2283599)
In short: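 HCT-116 cells carrying a p53-inducible beta-lactamase reporter were seeded at 4000 cells/well and dosed after 5 h with compound in DMSO (217-fold dilution). After 16 h at 37C, CCF4-AM substrate was added for 2 h, and the 460/530 nm emission ratio was scored as gain-of-signal versus DMSO.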

[5] = TOX21_p53_BLA_p4_viability: Viability Assessment in the Tox21 HCT-116 p53 Agonism Beta-lactamase Assay, Phase 4 (AID 2283597);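 further: hits lower the luminescence signal meaning cytotoxicity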
In short: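 Cytotoxicity was inferred from loss of CellTiter-Glo luminescence. HCT116 cells had been dosed with compounds after 5 h plating, incubated 16 h at 37C and 5% CO2, and exposed to the CCF4-AM substrate for 2 h.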

[6] = biological target: Cellular tumor antigen p53 (Homo sapiens) (UniProt P04637); experiment: TOX21_p53_BLA_p4_ratio: Tox21 HCT-116 p53 Agonism Beta-lactamase Assay, Ratio, Phase 4 (AID 2283601)
In short: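 HCT116 cells carrying an inducible beta-lactamase reporter were plated at 4000 cells/well, rested 5 h, then exposed to compounds in DMSO (217-fold dilution) for 16 h at 37C. CCF4-AM substrate was loaded 2 h at room temperature; 460/530 nm emission ratio scored gain-of-signal versus DMSO.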

[7] = TOX21_p53_BLA_p5_viability: Viability Assessment in the Tox21 HCT-116 p53 Agonism Beta-lactamase Assay, Phase 5 (AID 2283600)
In short: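 Luciferase-coupled ATP quantitation of cells treated for 16 h (37C, 5% CO2) with test chemicals delivered in DMSO via a 217-fold dilution; 4000 cells/well; reagent incubated 30 min at room temperature before luminescence reading.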

[8] = biological target: Cellular tumor antigen p53 (Homo sapiens) (UniProt P04637); experiment: TOX21_p53_BLA_p2_ratio: Tox21 HCT-116 p53 Agonism Beta-lactamase Assay, Ratio, Phase 2 (AID 2283592)
In short: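 Ratio endpoint: beta-lactamase cleavage of CCF4-AM, blue (460 nm) over green (530 nm). HCT116 reporter line; 16 h treatment, 37C; substrate 2 h RT.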

[9] = TOX21_p53_BLA_p2_viability: Viability Assessment in the Tox21 HCT-116 p53 Agonism Beta-lactamase Assay, Phase 2 (AID 2283591);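 further: compound exposure lasted 16 h at 37 °C; actives lower the ATP signal meaning cytotoxicity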
In short: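 HCT-116 p53-bla cells (4000/well) rested 5 h at 37C, then received compounds in DMSO (217-fold dilution) for 16 h at 37C, 5% CO2. After the CCF4 read, CellTiter-Glo was added; ATP luminescence was read after 30 min at room temperature.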

Measured: outcome

CC(C)C(=O)c1ccccc1
inactive: [1] | [2] | [3] | [4]

C=C(C)C(=O)OCCC(C)OC(=O)C(=C)C (stereo not given)
inactive: [1] | [5] | [4] | [6]

C=CC(=O)OCCCCCC
not listed: [7] | [8] | [9]
inactive: all other assays above

C=CC(C)CCCC(C)(C)O (stereo not given)
not listed: [5] | [8] | [9]
inactive: all other assays above

CCCCCCCCOC(C)=O
inactive: [1] | [8] | [3] | [6]

CC(C)COC(=O)c1ccccc1
not listed: [1] | [5]
inactive: all other assays above

CCOC(=O)CCCCCCCCC(=O)OCC
inactive: [8] | [3] | [4] | [7] | [6]

CCC(C)(C)C1CCC(=O)CC1
not listed: [1] | [5]
inactive: all other assays above

C=C(C)C(=O)OCCC[Si](OC)(OC)OC
not listed: [1] | [5]
inactive: all other assays above

O=S(=O)(O)c1cc(S(=O)(=O)O)c2c(N=Nc3ccccc3)c(O)ccc2c1
not listed: [1] | [4] | [5]
inactive: all other assays above

[O-]/[N+](=N\O)c1ccccc1
not listed: [1] | [5]
inactive: all other assays above

C=CCOC(=O)/C=C\C(=O)OCC=C
not listed: [1] | [5]
inactive: all other assays above

CC1=CCC(=C(C)C)CC1
inactive: [9] | [2] | [3] | [4] | [6]

C=COCC1CCC(COC=C)CC1 (stereo not given)
inactive: [3] | [4] | [7] | [6]

CCO[Si](CC)(OCC)OCC
not listed: [1] | [4] | [5]
inactive: all other assays above

CC(=O)OC(C)(C)C
inactive: [9] | [8] | [2] | [6]

CC(C)=CC(=O)O
inactive: [9] | [2] | [3] | [4]

CC(=O)c1cccnc1
inactive: [8] | [3] | [5] | [4] | [6]

CCC(C)(CCCC(C)C)OC(C)=O (stereo not given)
inactive: [8] | [5] | [4] | [7] | [6]

CCCCC(CC)COC(=O)COc1ccc(Cl)cc1C (stereo not given)
inactive: [8] | [2] | [3] | [5] | [7]

CC1=CC(C)C(C=O)C(C)C1 (stereo not given) (tested in a mixture with another compound)
inactive: [9] | [8] | [3] | [7] | [6]

CC1=CCC(C(C)(C)O)CC1 (stereo not given)
not listed: [1] | [5]
inactive: all other assays above

CC1=CCC(C(C)C)=CC1
inactive: [2] | [3] | [7] | [6]

O=S(=O)(O)c1cc(O)c(O)c(S(=O)(=O)O)c1
not listed: [1] | [3] | [4]
inactive: all other assays above

C=CCS(=O)(=O)O
not listed: [1] | [5] | [9]
inactive: all other assays above

C=CC(C)(CCC=C(C)C)OC(=O)CC (stereo not given)
inactive: [8] | [3] | [4] | [7] | [6]

COC(=O)c1cccc(C(=O)OC)c1
not listed: [1] | [5]
inactive: all other assays above

C[Si]1(C)N[Si](C)(C)N[Si](C)(C)N1
not listed: [1] | [2] | [7]
inactive: all other assays above

O=C(C=Cc1ccccc1)OCCCc1ccccc1
not listed: [1] | [8]
inactive: all other assays above

CCCCCCCCOS(=O)(=O)O
inactive: [9] | [8] | [2] | [7] | [6]

CC(C)=CCCC(C)=CC(=O)O
inactive: [9] | [2] | [3] | [7] | [6]

c1ccc(-c2nn[nH]n2)cc1
inactive: [8] | [2] | [3] | [4] | [6]

CC1=CC(=O)[C@H]2C[C@@H]1C2(C)C
not listed: [1] | [6] | [9]
inactive: all other assays above

NCCCOCCOCCOCCCN
not listed: [1] | [5]
inactive: all other assays above

CCCCCC1CCC(=O)O1 (stereo not given)
inactive: [9] | [8] | [3] | [4] | [6]

CCCCC1CCCCC(=O)O1 (stereo not given)
not listed: [1] | [6] | [8]
inactive: all other assays above

O=C(O)c1cc(C(=O)O)c(C(=O)O)cc1C(=O)O
inactive: [8] | [3] | [7]

CC(C)N1C(=O)c2ccccc2C1=O
inactive: [9] | [8] | [4] | [7] | [6]

CC(C)(C)c1cccc(O)c1
not listed: [1] | [2] | [5]
inactive: all other assays above

N#CCCCC(C#N)CCC#N (stereo not given)
inactive: [8] | [2] | [5] | [4]

CCCCCC#CC(=O)OC
inactive: [3] | [4] | [6]

CCCCOC(=O)C(C)OC(=O)CCC (stereo not given)
inactive: [9] | [8] | [3] | [7] | [6]

CC(C)CCCC(C)(C)O
inactive: [2] | [3] | [4] | [7]

C1=COCCC1
inactive: [9] | [8] | [3] | [7] | [6]

CNC(=C[N+](=O)[O-])NCCSCc1ccc(CN(C)C)o1
inactive: [9] | [8] | [2] | [7] | [6]
